# Measured values: PubChem BioAssay (NCATS)
# Results filed as inconclusive are left out. A number with no mark means an inactive call. Active and inactive are the calls of the source. The call rests on the fitted dose curve; in most records, active means well fitted cell-killing curve with a large enough effect; inconclusive means small, poorly fitted or top-dose-only effect, or effect the other way; inactive means no such curve, though single readings can be large or run the other way.
# Assay: Cell Viability - LYMP2-004 (AID 966); further: nearly all actives have a fitted effect of over 65% in size;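 on activity change, negative = cytotoxicity: plate controls were DMSO only for no effect and tetraoctylammonium bromide control for full effect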
# Conditions: LYMP2-004 lymphoblastoid cell viability, qHTS; series mostly up to 92.2 µM; activity change, negative = cytotoxicity: at the top concentration
# Text: NIH Chemical Genomics Center [NCGC]
# NIH Molecular Libraries Screening Centers Network [MLSCN]
# National Institutes of Environmental Health Sciences [NIEHS]
# National Toxicology Program [NTP]
# We have developed a 1536-well cell-based assay for quantitative high throughput screening (qHTS) against a number of cell lines to determine in vitro cytotoxicity of small molecules. This particular assay uses a human lymphoblastoid cell line (LYMP2-004) purchased from Coriell Institute for Medical Research.
# NCGC Assay Protocol Summary:
# The CellTiter-Glo luminescent cell viability assay (Promega) is a homogeneous method to measure the number of viable cells in culture. The end point readout of this assay is based on quantitation of intracellular ATP, an indicator of metabolic activity, using the luciferase reaction. Luciferase catalyzes the oxidation of beetle Luciferin to oxyluciferin and light in the presence of ATP. The luminescent signal is proportional to amount of ATP present.
# Using the CellTiter-Glo luminescent cell viability assay, the amount of cellular ATP was measured in the lymphoblastoid cell line with complete culture medium following compound treatment for 24 hours. The assay was performed in opaque white Kalypsys 1536-well plates. In the screen, tetraoctylammonium bromide was used as positive control. Library compounds were measured for their ability to cause acute toxicity in the cell line, as reflected by a decrease in intracellular ATP levels, in a concentration-dependent manner. […] AC50 values were determined from concentration-response data modeled with the standard Hill equation.
# qHTS protocol for CellTiter Glo lymphoblastoid cellular assay
# [Step] [Parameter] [Value] [Description]
# 1. Reagent; 5 uL; 2500 lymphoblastoid cells/well
# 2. Time; 5 hr; 37 C incubation
# 4. Controls; 23 nL; Tetraoctylammonium bromide 6.4pM to 92 uM
# 5. Time; 24 hr; 37 C incubation
# 6. Reagent; 5 uL; CellTiter Glo reagent
# 7. Time; 30 min; Room Temperature
# 8. Detection; Luminescence; Viewlux plate reader
# Keywords: cell viability, cytotoxicity, lymphoblastoid cell line, luminescence, NTPHTS, NTPHTS_NCGC, NIEHS, DSSTox, MLSMR, MLSCN, NIH Roadmap, qHTS, NCGC
# Potency means the concentration at half of the fitted maximal effect.
SMILES,"activity change, negative = cytotoxicity",Potency
COc1cc(Cc2cnc(N)nc2N)cc(OC)c1OC,-2.81%,
Nc1ncn([C@@H]2O[C@H](CO)[C@@H](O)[C@H]2O)c(=O)n1,,12.6 µM (active)
NC(=O)N1c2ccccc2C=Cc2ccccc21,15.5%,
NC(=Nc1ccccc1)Nc1ccccc1,-23.5%,
CN=C(NC#N)NCCSCc1nc[nH]c1C,-2.89%,
CCCCNC(=O)NS(=O)(=O)c1ccc(C)cc1,5.21%,
Nc1nc(N)c2nc(-c3ccccc3)c(N)nc2n1,-3.17%,
COc1ccc(CN(CCN(C)C)c2ccccn2)cc1,-9.75%,
O=c1[nH]c(=O)n([C@H]2C[C@H](O)[C@@H](CO)O2)cc1Br,14.6%,
CCCCOCCOCCOCc1cc2c(cc1CCC)OCO2,-7.07%,
